Reference: PubChem BioAssay (Tox21)
“And” between values parts separate entries of the source, which are not always exact repeats. Equal values may be shown once. The source made the active and inactive calls. Unless noted, calls come from the whole dose curve; as a rule, active = well fitted curve in the direction sought with a large enough effect in the repeat runs; inconclusive = weak or mixed curves; inactive = no such curve, though single readings can be large; an effect the other way counts as inactive or inconclusive.

Experiments:
[1] = qHTS assay for small molecule agonists of the p53 signaling pathway (AID 651631; calls by dose curve; note: potency is the fitted concentration of half-maximal effect; nearly all actives have a fitted effect of over 15% in size)
Outline: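 Testing took place in human colorectal HCT-116 cells with stable p53RE-driven beta-lactamase. After 16 h of compound exposure at 37 °C, a FRET substrate was added and fluorescence recorded 2 h later.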

[2] = qHTS assay for small molecules that induce genotoxicity in human embryonic kidney cells expressing luciferase-tagged ATAD5 (AID 651632); note: nearly all actives have a fitted effect of over 15% in size
Outline: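 Genotoxicity read-out via ATAD5-luciferase: HEK293T cells, 16 hr compound incubation at 37C, Amplite detection.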

[3] = qHTS assay for small molecule agonists of the p53 signaling pathway - cell viability (AID 651633; calls by dose curve; note: series mostly up to about 83 µM; nearly all actives have a fitted effect of over 30% in size)
Outline: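 p53RE-bla cells, seeded at 4,000 per well and rested 5 h at 37 C/5% CO2, received compounds in DMSO for 16 h at 37 C. CellTiter-Glo was then added, and luminescence was read after 30 min at room temperature to gauge cytotoxicity.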

[4] = qHTS assay for small molecules that induce genotoxicity in human embryonic kidney cells expressing luciferase-tagged ATAD5 - cell viability (AID 651634; calls by dose curve; note: nearly all actives have a fitted effect of over 25% in size)
Outline: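 Live-cell protease activity (CellTiter-Fluor, fluorescence) indicates viability. HEK293T cells with luciferase-tagged ATAD5; 15.5 hr compound treatment at 37C.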

[5] = qHTS assay for small molecule disruptors of the mitochondrial membrane potential - cell viability (AID 720634; calls by dose curve;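 note: human HepG2 liver cancer cells; series mostly up to about 83 µM; nearly all actives have a fitted effect of over 20% in size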)
Outline: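 Human hepatoma HepG2 cells were treated for 1 hr with test chemicals, then given m-MPI dye and CellTiter-Glo. Cell viability reflects luminescence proportional to cellular ATP.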

[6] = qHTS assay for small molecule disruptors of the mitochondrial membrane potential (AID 720635)
Outline: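 HepG2 cells (2,000/well) attached overnight at 37C, then took compound for 1 hr at 37C, 5% CO2. Mito-MPS dye was added for 30 min; fluorescence was read at 490/535 nm (monomers) and 540/590 nm (aggregates).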

[7] = qHTS assay to test for compound auto fluorescence at 590 nm (red) in HepG2 cells (AID 720674)
Outline: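 Intrinsic compound fluorescence in the red window (Ex/Em 540/590 nm) is measured in attached HepG2 cells exposed for 1 hr, DMSO vehicle as baseline, benchmarked to Rose Bengal sodium.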

[8] = qHTS assay to test for compound auto fluorescence at 535 nm (green) in HepG2 cells (AID 720675)
[9] = qHTS assay to test for compound auto fluorescence at 460 nm (blue) in HEK293 cells (AID 720678)
Outline: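 Blue read-out at excitation 405 nm and emission 460 nm follows overnight compound exposure of HEK293 cells at 37C in 5% CO2. Activity is given as auto fluorescence equivalency to triamterene.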

[10] = qHTS assay to test for compound auto fluorescence at 590 nm (red) in HEK293 cells (AID 720679)
Outline: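 Red channel, Ex/Em 540/590nm; signal expressed as equivalency to Rose Bengal sodium. HEK293, 2,000 cells/well, 10% dialyzed FBS; 23 nL compound pinned after 4-5 hr attachment; overnight 37C/5% CO2 before reading.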

[11] = qHTS assay to test for compound auto fluorescence at 460 nm (blue) in HEK293 cell free culture (AID 720681)
Outline: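 Test compounds were pinned into cell-free culture medium (DMEM with 10% FBS) and fluorescence was read directly at Ex/Em 405/460 nm. Signals were expressed as fluorescence equivalents of triamterene, with DMSO vehicle as control.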

[12] = qHTS assay to test for compound auto fluorescence at 535 nm (green) in HEK293 cell free culture (AID 720682)
Outline: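 DMEM + 10% FBS, cell-free; cpd or DMSO pinned in; Ex485/Em535 read; output as fluorescein-equivalent signal.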

[13] = qHTS assay to test for compound auto fluorescence at 590 nm (red) in HEK293 cell free culture (AID 720683)
Outline: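 Tox21 10K library compounds were pinned into cell-free DMEM with 10% FBS and fluorescence was read at excitation 540 nm. Activity is expressed as Rose Bengal sodium equivalency.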

[14] = qHTS assay to test for compound auto fluorescence at 590 nm (red) in HepG2 cell free culture (AID 720684)
Outline: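 Measured in medium alone (MEM containing 10% FBS) following pintool addition of compound; emission at 590 nm with 540 nm excitation, referenced to Rose Bengal sodium.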

[15] = qHTS assay to test for compound auto fluorescence at 460 nm (blue) in HepG2 cell free culture (AID 720685)
Outline: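 Compound (23 nL) or DMSO pinned into cell-free MEM with 10% FBS; blue fluorescence read at 405/460 nm excitation/emission, expressed as auto-fluorescence equivalency to triamterene.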

[16] = qHTS assay to test for compound auto fluorescence at 535 nm (green) in HepG2 cell free culture (AID 720686)
[17] = qHTS assay to test for compound auto fluorescence at 460 nm (blue) in HepG2 cells (AID 720687)
Outline: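 Cells (2,000/well in MEM with 10% FBS) attached overnight at 37 C, then were exposed to compound or DMSO for 1 hr at 37 C, 5% CO2. Fluorescence read at Ex/Em 405/460 nm, expressed as triamterene-equivalent signal.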

[18] = molecular target: Glucocorticoid receptor (Homo sapiens) (UniProt P04150); test: qHTS assay to identify small molecule agonists of the glucocorticoid receptor (GR) signaling pathway (AID 720691; active = well fitted activation curve with a large enough effect in the signal ratio in the repeat runs, not every such curve was filed as active; inconclusive = weak or mixed curves, or effect the other way; inactive = no such curve, though single readings can be large or run the other way; the % refers to the signal ratio)
Outline: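 Beta-lactamase reporter activity, read as fluorescence intensity, was measured in GR-bla HeLa cells exposed to compounds for 18 h at 37 C and then loaded with LiveBLAzer B/G FRET substrate for 2 h at room temperature.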

[19] = molecular target: Glucocorticoid receptor (Homo sapiens) (UniProt P04150); test: qHTS assay to identify small molecule antagonists of the glucocorticoid receptor (GR) signaling pathway (AID 720692; active = well fitted inhibition curve with a large enough effect in the signal ratio in the repeat runs, not every such curve was filed as active; inconclusive = weak or mixed curves, or effect the other way; inactive = no such curve, though single readings can be large or run the other way; the % refers to the signal ratio)
Outline: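 Fluorescence from cleaved LiveBLAzer B/G FRET substrate reports GRE-driven beta-lactamase in HeLa cells; compounds are tested against 5 nM dexamethasone (final) over 18 h at 37 C, substrate incubation 2 h at room temperature.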

[20] = qHTS assay to identify small molecule antagonists of the glucocorticoid receptor (GR) signaling pathway - cell viability counter screen (AID 720693); note: nearly all actives have a fitted effect of over 55% in size
[21] = qHTS assay for identifying genotoxic compounds that show differential cytotoxicity against isogenic chicken DT40 cell lines with known DNA damage response pathways - Rev3 mutant cell line (AID 743014); note: nearly all actives have a fitted effect of over 55% in size
[22] = qHTS assay for identifying genotoxic compounds that show differential cytotoxicity against isogenic chicken DT40 cell lines with known DNA damage response pathways - Rad54/Ku70 mutant cell line (AID 743015); note: nearly all actives have a fitted effect of over 60% in size
[23] = qHTS assay to identify small molecule antagonists of the androgen receptor (AR) signaling pathway - cell viability counter screen (AID 743033; note: nearly all actives have a fitted effect of over 45% in size)
[24] = molecular target: Androgen receptor (Homo sapiens) (UniProt P10275); test: qHTS assay to identify small molecule agonists of the androgen receptor (AR) signaling pathway using the MDA cell line (AID 743040; note: potency is the fitted concentration of half-maximal effect; nearly all actives have a fitted effect of over 20% in size)
Outline: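 Luminescence from ONE-Glo, read after 30 min at room temperature, reflects MMTV-driven luciferase in MDA-kb2 cells (AR- and GR-responsive). Treatment lasted 16 h at 37C, 0% CO2.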

[25] = qHTS assay to identify small molecule antagonists of the androgen receptor (AR) signaling pathway using the MDA cell line - cell viability counter screen (AID 743041; note: nearly all actives have a fitted effect of over 45% in size)
Outline: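 Viability counter screen run alongside the AR antagonist reporter: cells seeded 5 h before compound, R1881 added, 16 h incubation at 37C without CO2, fluorescent CellTiter-Fluor signal quantified.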

[26] = molecular target: Androgen receptor (Homo sapiens) (UniProt P10275); test: qHTS assay to identify small molecule antagonists of the androgen receptor (AR) signaling pathway using the MDA cell line (AID 743042; note: nearly all actives have a fitted effect of over 55% in size)
Outline: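 MDA-kb2 cells (human breast carcinoma, stably carrying an MMTV-luciferase reporter responsive to AR and GR) were plated at 3,000 cells/well and preincubated 5 hr at 37C, then given compound plus R1881 agonist for 16 h. ONE-Glo luminescence was read.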

[27] = qHTS assay to identify small molecule antagonists of the estrogen receptor alpha (ER-alpha) signaling pathway - cell viability counter screen (AID 743074; calls by dose curve;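 note: HEK293 cells carrying ER-alpha-UAS-bla reporter stimulated with 17beta-estradiol; nearly all actives have a fitted effect of over 45% in size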)
[28] = molecular target: Estrogen receptor (Homo sapiens) (UniProt P03372); test: qHTS assay to identify small molecule agonists of the estrogen receptor alpha (ER-alpha) signaling pathway (AID 743075; calls by dose curve;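 note: HEK293 GripTite cells with ER-alpha and UAS-driven beta-lactamase reporter; potency is the fitted concentration of half-maximal effect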)
[29] = molecular target: Estrogen receptor (Homo sapiens) (UniProt P03372); test: qHTS assay to identify small molecule agonists of the estrogen receptor alpha (ER-alpha) signaling pathway using the BG1 cell line (AID 743079); note: potency is the fitted concentration of half-maximal effect; nearly all actives have a fitted effect of over 20% in size
[30] = qHTS assay to identify small molecule antagonists of the estrogen receptor alpha (ER-alpha) signaling pathway using the BG1 cell line (AID 743080; calls by dose curve;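 note: BG1 cells stimulated with 17beta-estradiol alongside compound; series mostly up to about 70 µM; nearly all actives have a fitted effect of over 25% in size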)
Outline: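 Luminescence from a 4×ERE-luciferase reporter in BG1-Luc-4E2 cells served as read-out. Cells, pre-cultured 5 days in stripped-serum phenol-red-free medium, were exposed to compound with 17beta-estradiol co-stimulation for 21.5 h at 37 C.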

[31] = qHTS assay to identify small molecule antagonists of the estrogen receptor alpha (ER-alpha) signaling pathway using the BG1 cell line - cell viability counter screen (AID 743081);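 note: compound given together with 17beta-estradiol as the ER stimulus; series mostly up to about 70 µM; nearly all actives have a fitted effect of over 45% in size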
Aromatase (Homo sapiens) = Aromatase (Homo sapiens) (UniProt P11511); test: qHTS assay to identify aromatase inhibitors (AID 743083); note: series mostly up to about 70 µM; nearly all actives have a fitted effect of over 55% in size
[32] = qHTS assay to identify aromatase inhibitors - cell viability counter screen (AID 743084)
[33] = molecular target: Aryl hydrocarbon receptor (Homo sapiens) (UniProt P35869); test: qHTS assay to identify small molecule that activate the aryl hydrocarbon receptor (AhR) signaling pathway (AID 743085);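 note: HG2L7.5c1 human HepG2 liver cells with stably integrated DRE-driven firefly reporter; series mostly up to about 70 µM; nearly all actives have a fitted effect of over 15% in size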
Outline: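 A multiplexed format paired cell viability (CellTiter-Fluor fluorescence) with AhR-dependent luciferase output (ONE-Glo luminescence) in the same wells of HepG2 DRE-luc cells after 24 h compound exposure at 37C.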

[34] = qHTS assay to identify small molecule that activate the aryl hydrocarbon receptor (AhR) signaling pathway - cell viability counter screen (AID 743086)
Outline: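 HepG2-AhR-luc (HG2L7.5c1) cells, 4000/well, were preincubated 5 h at 37C, exposed to compound in qHTS format for 24 hr at 37C, then given CellTiter-Fluor for 30 min; viability was read as fluorescence in the reporter wells.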

[35] = molecular target: Peroxisome proliferator-activated receptor gamma (Homo sapiens) (UniProt P37231); test: qHTS assay to identify small molecule agonists of the peroxisome proliferator-activated receptor gamma (PPARg) signaling pathway (AID 743094; active = well fitted activation curve with a large enough effect in the signal ratio in the repeat runs, not every such curve was filed as active; inconclusive = weak or mixed curves, or effect the other way; inactive = no such curve, though single readings can be large or run the other way; the % refers to the signal ratio)
Outline: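 Stably transfected HEK293H cells (GeneBLAzer PPARg UAS-bla) were incubated with test substances for 17 h at 37C after a 5 h pre-incubation; beta-lactamase activity was then detected by FRET substrate fluorescence.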

[36] = molecular target: Acetylcholinesterase (Homo sapiens) (UniProt P22303); test: Acetylcholinesterase (AChE) small molecule antagonists: enzyme-based qHTS assay (AID 1347397; calls by dose curve; note: nearly all actives have a fitted effect of over 55% in size); conditions: Potency: AChE enzyme activity inhibition; outcome: AChE enzyme activity inhibition
Outline: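 Human recombinant acetylcholinesterase; substrate acetylthiocholine; thiocholine quantified with DTNB (colorimetric). Compound preincubation 30 min RT; reaction 10 min RT.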

[37] = molecular target: Acetylcholinesterase (Homo sapiens) (UniProt P22303); test: Acetylcholinesterase (AChE) small molecule antagonists: fluorescence cell-based qHTS assay (AID 1347398; calls by dose curve; note: nearly all actives have a fitted effect of over 50% in size); conditions: Potency: AChE activity; outcome: AChE activity
Outline: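 Thiocholine generated from acetylthiocholine by SH-SY5Y cell AChE is detected with Thiolite Green (Ex/Em 490/520 nm) after 40 min at room temperature, following 30 min compound pretreatment at 37 C.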

[38] = molecular target: Acetylcholinesterase (Homo sapiens) (UniProt P22303); test: Acetylcholinesterase (AChE) small molecule antagonists: enzyme-based qHTS assay with human liver microsomes (AID 1347399; calls by dose curve; note: nearly all actives have a fitted effect of over 60% in size); conditions: Potency: qHTS inhibition; outcome: qHTS inhibition
Outline: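 Recombinant human AChE (50 mU/mL in the enzyme mix) and human liver microsomes (0.25 mg/mL final) were preincubated with compound and NADPH (0.25 mg/mL final) for 30 min at 37 C. Acetylthiocholine/DTNB was then added; thiocholine was read colorimetrically after 10 min at room temperature.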

Measured: Potency

Sequence of Estrogen receptor (Homo sapiens) (P03372 whole entry, looked up): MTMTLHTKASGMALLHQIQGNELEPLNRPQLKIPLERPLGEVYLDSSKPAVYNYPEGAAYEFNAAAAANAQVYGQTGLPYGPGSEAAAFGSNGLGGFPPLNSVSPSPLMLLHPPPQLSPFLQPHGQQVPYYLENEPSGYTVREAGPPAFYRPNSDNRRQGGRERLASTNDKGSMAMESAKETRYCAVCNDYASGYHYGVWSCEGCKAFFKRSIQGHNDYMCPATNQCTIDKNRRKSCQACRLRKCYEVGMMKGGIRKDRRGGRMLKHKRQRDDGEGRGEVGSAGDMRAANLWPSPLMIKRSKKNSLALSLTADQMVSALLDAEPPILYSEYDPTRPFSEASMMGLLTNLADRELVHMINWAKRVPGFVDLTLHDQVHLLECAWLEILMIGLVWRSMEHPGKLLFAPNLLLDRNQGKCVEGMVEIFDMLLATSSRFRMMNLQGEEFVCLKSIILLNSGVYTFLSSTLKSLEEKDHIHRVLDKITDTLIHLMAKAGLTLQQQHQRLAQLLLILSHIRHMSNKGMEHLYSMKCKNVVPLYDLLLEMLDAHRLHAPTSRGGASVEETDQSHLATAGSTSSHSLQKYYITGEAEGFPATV
Sequence of Acetylcholinesterase (Homo sapiens) (P22303 whole entry, looked up): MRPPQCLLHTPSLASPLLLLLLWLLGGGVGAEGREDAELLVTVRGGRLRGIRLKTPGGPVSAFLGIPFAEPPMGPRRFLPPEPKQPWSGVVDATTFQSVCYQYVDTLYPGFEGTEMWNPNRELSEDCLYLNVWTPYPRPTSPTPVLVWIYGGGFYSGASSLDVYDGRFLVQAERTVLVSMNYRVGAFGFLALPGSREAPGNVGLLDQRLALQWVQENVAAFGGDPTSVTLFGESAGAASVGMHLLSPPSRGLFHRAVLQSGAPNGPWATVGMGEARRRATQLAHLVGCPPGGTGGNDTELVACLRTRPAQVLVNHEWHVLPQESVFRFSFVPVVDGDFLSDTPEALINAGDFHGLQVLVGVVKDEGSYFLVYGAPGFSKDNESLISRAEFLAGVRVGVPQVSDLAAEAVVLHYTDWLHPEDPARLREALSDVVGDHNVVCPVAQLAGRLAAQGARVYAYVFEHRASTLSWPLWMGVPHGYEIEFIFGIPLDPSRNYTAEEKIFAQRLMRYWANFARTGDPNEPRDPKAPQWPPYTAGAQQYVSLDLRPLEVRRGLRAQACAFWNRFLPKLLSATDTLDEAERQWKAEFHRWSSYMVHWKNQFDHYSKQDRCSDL
Sequence of Glucocorticoid receptor (Homo sapiens) (P04150 whole entry, looked up): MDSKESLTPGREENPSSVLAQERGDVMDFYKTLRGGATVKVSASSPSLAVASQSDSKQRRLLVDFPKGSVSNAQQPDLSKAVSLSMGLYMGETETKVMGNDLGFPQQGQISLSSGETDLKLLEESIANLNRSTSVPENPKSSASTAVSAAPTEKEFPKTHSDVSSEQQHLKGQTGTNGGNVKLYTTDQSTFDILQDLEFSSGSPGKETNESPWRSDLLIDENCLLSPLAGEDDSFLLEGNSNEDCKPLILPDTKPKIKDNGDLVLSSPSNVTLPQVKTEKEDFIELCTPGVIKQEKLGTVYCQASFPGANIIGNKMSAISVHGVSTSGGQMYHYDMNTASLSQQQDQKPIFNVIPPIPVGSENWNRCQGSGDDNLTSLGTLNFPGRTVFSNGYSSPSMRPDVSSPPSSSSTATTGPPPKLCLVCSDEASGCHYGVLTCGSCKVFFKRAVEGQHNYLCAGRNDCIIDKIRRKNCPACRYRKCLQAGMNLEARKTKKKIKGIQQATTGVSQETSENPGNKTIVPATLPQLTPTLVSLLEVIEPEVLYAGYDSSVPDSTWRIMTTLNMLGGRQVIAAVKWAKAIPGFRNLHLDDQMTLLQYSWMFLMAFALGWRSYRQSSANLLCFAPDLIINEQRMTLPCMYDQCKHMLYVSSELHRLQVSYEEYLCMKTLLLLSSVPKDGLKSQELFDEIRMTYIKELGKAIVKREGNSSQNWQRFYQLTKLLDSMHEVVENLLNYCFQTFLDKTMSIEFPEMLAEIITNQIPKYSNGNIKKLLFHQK
Sequence of Androgen receptor (Homo sapiens) (P10275 whole entry, looked up): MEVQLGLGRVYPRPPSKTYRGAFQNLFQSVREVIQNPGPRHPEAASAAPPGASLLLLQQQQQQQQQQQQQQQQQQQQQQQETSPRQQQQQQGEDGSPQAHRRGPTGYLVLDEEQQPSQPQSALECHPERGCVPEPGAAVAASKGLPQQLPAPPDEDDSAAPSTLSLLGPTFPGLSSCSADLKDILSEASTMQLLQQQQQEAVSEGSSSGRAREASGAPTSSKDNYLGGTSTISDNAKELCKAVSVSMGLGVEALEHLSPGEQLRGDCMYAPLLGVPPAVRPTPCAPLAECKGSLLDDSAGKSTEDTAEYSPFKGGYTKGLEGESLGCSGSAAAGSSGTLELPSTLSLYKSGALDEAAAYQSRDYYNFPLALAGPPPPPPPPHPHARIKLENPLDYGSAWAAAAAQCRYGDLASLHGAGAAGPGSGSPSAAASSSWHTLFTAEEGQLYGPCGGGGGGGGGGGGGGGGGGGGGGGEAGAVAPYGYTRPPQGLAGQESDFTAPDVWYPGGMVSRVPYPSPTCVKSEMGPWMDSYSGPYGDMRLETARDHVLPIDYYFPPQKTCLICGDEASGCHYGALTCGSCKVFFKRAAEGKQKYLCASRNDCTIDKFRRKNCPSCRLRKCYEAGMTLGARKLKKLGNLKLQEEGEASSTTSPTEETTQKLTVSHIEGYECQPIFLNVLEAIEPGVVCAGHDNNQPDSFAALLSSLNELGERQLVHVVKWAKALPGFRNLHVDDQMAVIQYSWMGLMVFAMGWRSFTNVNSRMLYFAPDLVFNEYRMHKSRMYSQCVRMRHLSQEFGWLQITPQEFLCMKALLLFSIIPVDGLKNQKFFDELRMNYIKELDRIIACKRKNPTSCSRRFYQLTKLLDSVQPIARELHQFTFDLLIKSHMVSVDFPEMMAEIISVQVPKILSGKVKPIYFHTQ
Sequence of Peroxisome proliferator-activated receptor gamma (Homo sapiens) (P37231 whole entry, looked up): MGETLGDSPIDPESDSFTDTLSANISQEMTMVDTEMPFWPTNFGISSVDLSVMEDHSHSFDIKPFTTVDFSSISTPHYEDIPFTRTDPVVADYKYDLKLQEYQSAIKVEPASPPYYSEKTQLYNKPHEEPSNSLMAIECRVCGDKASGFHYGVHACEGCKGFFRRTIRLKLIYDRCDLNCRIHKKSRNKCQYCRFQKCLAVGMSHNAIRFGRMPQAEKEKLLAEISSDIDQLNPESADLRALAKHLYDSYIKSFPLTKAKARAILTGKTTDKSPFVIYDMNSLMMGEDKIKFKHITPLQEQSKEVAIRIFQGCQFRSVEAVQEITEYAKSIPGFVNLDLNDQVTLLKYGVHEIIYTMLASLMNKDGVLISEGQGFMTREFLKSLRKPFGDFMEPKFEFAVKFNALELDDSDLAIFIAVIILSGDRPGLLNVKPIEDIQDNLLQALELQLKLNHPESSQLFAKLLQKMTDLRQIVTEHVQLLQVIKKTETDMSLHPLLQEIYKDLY
Sequence of Aryl hydrocarbon receptor (Homo sapiens) (P35869 whole entry, looked up): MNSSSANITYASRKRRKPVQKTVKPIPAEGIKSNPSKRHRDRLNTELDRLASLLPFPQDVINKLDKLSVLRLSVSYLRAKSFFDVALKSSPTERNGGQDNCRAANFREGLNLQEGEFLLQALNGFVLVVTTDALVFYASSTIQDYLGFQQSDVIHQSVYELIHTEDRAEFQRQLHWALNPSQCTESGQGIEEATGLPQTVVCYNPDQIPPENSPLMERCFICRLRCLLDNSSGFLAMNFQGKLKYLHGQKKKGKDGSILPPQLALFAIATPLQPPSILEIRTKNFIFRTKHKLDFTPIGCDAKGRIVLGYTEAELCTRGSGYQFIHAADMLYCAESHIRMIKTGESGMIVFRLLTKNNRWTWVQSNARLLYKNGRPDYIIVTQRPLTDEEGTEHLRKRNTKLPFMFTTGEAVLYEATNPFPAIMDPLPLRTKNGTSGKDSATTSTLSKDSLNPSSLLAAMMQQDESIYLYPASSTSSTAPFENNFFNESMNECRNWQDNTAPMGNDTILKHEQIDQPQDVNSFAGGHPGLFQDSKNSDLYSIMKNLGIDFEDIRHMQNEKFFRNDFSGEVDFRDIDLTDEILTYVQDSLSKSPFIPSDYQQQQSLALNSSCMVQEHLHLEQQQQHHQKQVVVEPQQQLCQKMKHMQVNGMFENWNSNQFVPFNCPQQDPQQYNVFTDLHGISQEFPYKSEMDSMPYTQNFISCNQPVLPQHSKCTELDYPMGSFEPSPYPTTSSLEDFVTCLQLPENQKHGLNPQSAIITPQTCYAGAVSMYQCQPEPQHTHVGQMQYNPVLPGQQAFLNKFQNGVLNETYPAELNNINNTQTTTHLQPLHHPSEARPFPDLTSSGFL
Sequence of Aromatase (Homo sapiens) (P11511 whole entry, looked up): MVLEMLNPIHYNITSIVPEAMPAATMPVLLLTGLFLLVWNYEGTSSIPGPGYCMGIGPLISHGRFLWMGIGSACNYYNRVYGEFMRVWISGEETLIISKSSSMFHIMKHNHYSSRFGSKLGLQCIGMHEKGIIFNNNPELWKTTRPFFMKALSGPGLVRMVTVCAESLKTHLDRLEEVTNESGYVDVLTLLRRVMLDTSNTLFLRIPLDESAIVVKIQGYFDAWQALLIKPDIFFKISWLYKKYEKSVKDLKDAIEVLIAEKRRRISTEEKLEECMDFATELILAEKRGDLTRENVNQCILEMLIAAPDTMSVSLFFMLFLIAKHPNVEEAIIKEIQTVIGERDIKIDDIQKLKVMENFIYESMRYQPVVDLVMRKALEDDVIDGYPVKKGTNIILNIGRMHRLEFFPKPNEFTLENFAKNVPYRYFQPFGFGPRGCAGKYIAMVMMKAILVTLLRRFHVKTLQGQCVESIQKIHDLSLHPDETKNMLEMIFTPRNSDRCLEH

C[C@]12CC[C@@H]3c4ccc(OC(=O)N(CCCl)CCCl)cc4CC[C@H]3[C@@H]1CC[C@@H]2OP(=O)(O)O
active: [1] 7.5 µM and 29.8 µM | [24] 5.31 µM and 10.6 µM | [28] 21.3 nM [inconclusive] and 16.9 nM [inconclusive] | [29] 4.7 nM and 16.8 nM
not listed: [36] | [37] | [38]
inactive: all other assays above

COC(=O)c1cccnc1
inactive: [36] | [37] | [38]
